From PubChem BioAssay AID651592 (Sanford-Burnham Center for Chemical Genomics, 2012)
Calls of active or inactive are those of the source.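 How the source made its calls: active means NF-kB reporter IC50 at most 10 µM, IL-8 IC50 within fivefold of it with bacterial filtrate but not with TNF-alpha; inactive means the rest.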

assay: inhibitors of NFkB activation in CF airway cells, SAR follow-up, KKLEB cells, panel, IL8 HTRF, NFkB-GFP (AID 651592); details: PAF/TNFa-induced NFkB-GFP / IL8 HTRF, CF-PAF assay, mean of runs;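 further: immortalized cystic fibrosis airway epithelial KKLEB cells with an NF-kB GFP reporter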

| SMILES | outcome |
| --- | --- |
| O=C(Nc1ccc(N2CCN(C(=O)c3ccccc3)CC2)cc1)c1cc(Br)cc(Br)c1 | inactive |
| O=C(Nc1ccc(N2CCN(C(=O)c3ccccc3)CC2)cc1)c1cccnc1 | inactive |
| O=C(Nc1ccc(N2CCN(C(=O)c3ccc(F)cc3)CC2)cc1)c1cncc(Br)c1 | active |
| O=C(Nc1ccc(N2CCN(C(=O)c3ccc(F)cc3)CC2)cc1)c1cc(Br)cc(Br)c1 | inactive |
| O=C(Nc1ccc(N2CCN(C(=O)c3ccccc3Cl)CC2)cc1)c1cccnc1 | inactive |
| O=C(Nc1ccc(N2CCN(C(=O)c3ccccc3Cl)CC2)cc1)c1cc(Br)cc(Br)c1 | inactive |
| O=C(Nc1ccc(N2CCN(C(=O)c3ccc(F)cc3)CC2)cc1)c1ccncc1 | inactive |
| O=C(Nc1ccc(N2CCN(C(=O)c3ccccc3Cl)CC2)cc1)c1cccc(Br)c1 | inactive |
| O=C(Nc1ccc(N2CCN(C(=O)c3ccccc3F)CC2)cc1)c1ccccc1 | inactive |
| Cc1ccc(NCc2cc3c(C(C)(C)C)nn(-c4ccccc4)c3[nH]c2=O)cc1 | inactive |
| O=C(Nc1ccc(N2CCN(C(=O)c3ccccc3)CC2)cc1)c1ccccc1 | inactive |
| CCOc1ccc(NCc2cc3c(C(C)(C)C)nn(-c4ccccc4)c3[nH]c2=O)cc1 | inactive |
| O=C(Nc1ccc(N2CCN(C(=O)c3ccccc3)CC2)cc1)c1ccncc1 | inactive |
| O=C(Nc1ccc(N2CCN(C(=O)c3ccc(F)cc3)CC2)cc1)c1cccnc1 | inactive |
| O=C(Nc1ccc(N2CCN(C(=O)c3ccc(F)cc3)CC2)cc1)c1cccc(Br)c1 | inactive |
| CCOc1ccc(NCc2cc3c(-c4ccc(F)cc4)nn(-c4ccccc4)c3[nH]c2=O)cc1 | active |
